# A549 tox = kills or reduces viability of A549 cells in Nrf2 counter-screen; 390,000 tested, 0.16% active; AID 504648; Potency, µM (series often up to 46 µM), for inactives: top-dose activity change, negative = cytotoxicity, actives largely listed as inhibitors; A549 ARE-Fluc cells, CellTiter-Fluor viability, 18-24 h; also: % is scaled to controls: 0 for no effect and ±100 for the full control effect
#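 A549 ARE_Fluc cells in 5% FBS OPTI-MEM were exposed to compounds in concentration-response for 18-24 h at 37 deg C. Viability was read by CellTiter-Fluor fluorescence (Ex 405/Em 525) after 30 min, before the luciferase read.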
# Pin1 inh = blocks the human prolyl isomerase Pin1; Q13526; Pin1 FP peptide displacement, HiFluor488, 10 min; Potency, µM (titrated, usually from 115 µM), without a hit: at the top dose activity, negative = inhibition, actives largely listed as inhibitors; 390,000 tested, 0.009% active; active = well fitted inhibition curve with a large enough effect in the polarisation, with a control signal flat, not every such curve was filed as active; inconclusive = small, poorly fitted or top-dose-only effect, or effect the other way, or a change in a side signal; inactive = no such curve, though single readings can be large or run the other way; the % refers to the polarisation; also: % is scaled to controls: 0 for no effect and ±100 for the full control effect
# Target sequence (Q13526 whole entry, looked up): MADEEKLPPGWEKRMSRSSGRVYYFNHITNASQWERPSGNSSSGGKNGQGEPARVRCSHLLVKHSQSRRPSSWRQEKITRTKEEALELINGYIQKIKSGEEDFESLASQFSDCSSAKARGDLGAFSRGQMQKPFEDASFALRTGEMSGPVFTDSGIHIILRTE
# Nrf2 ARE act = Nrf2 pathway activation; AREc32 ARE-luciferase reporter (MCF7-derived line), luminescence, 24 h; Potency, µM (doses to about 46.1 µM), inactives show at the top dose activation, usual class: activators; 410,000 tested, 0.31% active; also: % of control where 0% means no effect; nearly all actives have a fitted effect of over 65% in size
#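 Quantitative high-throughput format: AREc32 reporter cells, 1000 per well, received compound by pin transfer and were incubated 24 hr at 37 deg C, 5% CO2, before Steady-Glo luminescence detection.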
# Nrf2 inh = blocks Nrf2 signaling | A549 ARE-Fluc reporter, luciferase luminescence, 18-24 h | Potency, µM (series often up to 46 µM), for inactives: at the highest dose activity change, negative = inhibition, most hits filed as inhibitors | 360,000 tested, 2.1% active | AID 504444; also: % is scaled to controls: 0 for no effect and ±100 for the full control effect; nearly all actives have a fitted effect of over 60% in size
#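 A549 ARE_Fluc cells, 5000/well, 5% FBS OPTI-MEM; compounds in dose-response, 18-24 h at 37 °C/5% CO2; CellTiter-Fluor viability read (Ex 405/Em 525), then BugLite luciferase luminescence = Nrf2 activity.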
# Active calls of the source: *; u = inconclusive; x = not tested or not shown; [ ] = another dose, or the depositor's remark. This is a sample that favours compounds with a hit; in the whole collection about 2.2% have one here. Unless noted, calls follow the shape of the dose curve; as a rule, active = well fitted curve in the direction sought with a large enough effect; inconclusive = small, poorly fitted or top-dose-only effect, or another doubt; inactive = no such curve, though single readings can be large; an effect the other way counts as inactive or inconclusive. Potency is read from the fitted curve at half-maximal effect.
SMILES,A549 tox,Pin1 inh,Nrf2 ARE act,Nrf2 inh
CN1CCc2sc(NC(=O)Cc3ccccc3)c(C(=O)Nc3ccc(Cl)cc3)c2C1,-3%,23%,x,18%
CC1(C)OC(=O)C2(Cc3cc([N+](=O)[O-])ccc3N3CCCCC32)C(=O)O1 (stereo not drawn),-17%,1%,x,u
O=C(/C=C/c1ccc(Cl)cc1)NC(=S)Nc1ccc(N2CCOCC2)c(Cl)c1,-12%,-3%,-1%,16µM*
O=C(c1ccc(NS(=O)(=O)c2ccc(F)cc2)cc1)N1CCCCC1,1%,-12%,0%,-22%
CCOC(=O)c1c(S(=O)(=O)N2CCCC(C(=O)NCc3ccc(Cl)cc3)C2)c(C)n(C)c1C (stereo not drawn),1%,3%,-1%,x
CCOC(=O)c1sc2nc(C)nc(NCc3ccccc3OC)c2c1C,-11%,4%,0%,21µM*
CC(=O)N/N=C/c1c(C)[nH]n(-c2ccccc2)c1=O,u,0%,1%,15µM*
CC1CCc2nc(NC(=O)c3cc(C(C)(C)C)nn3C)sc2C1 (stereo not drawn),-1%,-2%,0%,-14%
CC(C)OCCCNc1ncnc2c1[nH]c1ccccc12,-22%,1%,3%,12µM*
CCCC(=O)NC(=S)Nc1ccc(S(=O)(=O)Nc2ccc(OCC)cc2)cc1,18µM*,u,3%,7.3µM*
CCCCOCCCNC(=S)Nc1ccc(S(=O)(=O)N2CCOCC2)cc1,3%,2%,2%,-27%
C=C(C)Cn1c(SCC(=O)Nc2ccccc2C)nc2sc3c(c2c1=O)CCCC3,-5%,2%,-1%,-16%
O=S(=O)(c1cccc(-c2nnc(SCc3nc4ccccc4s3)o2)c1)N1CCOCC1,7%,u,14µM*,u
Cn1c(N/N=C/c2cccs2)cc(=O)n(C)c1=O,-8%,-5%,7.9µM*,5%
CCCN1CNc2c(c(=O)[nH]c(=S)n2Cc2ccc(OC)c(OC)c2)C1,-4%,7%,x,3%
OCCCNc1ncnc2sc(-c3ccccc3)cc12,1%,-2%,13%,u
O=C(NCc1ccc(Cl)cc1)NC1COc2ccccc2C1 (stereo not drawn),0%,2%,1%,x
CC(=O)OCC(=O)[C@@]1(OC(C)=O)[C@@H](C)C[C@H]2[C@@H]3C[C@H](F)C4=CC(=O)C=C[C@]4(C)[C@@]3(F)[C@@H](O)C[C@@]21C,5%,-2%,2%,0.0092µM*
CCc1nn(CC(=O)NC2CC2)c(=O)c2cc3c(OC)cccc3n12,-3%,-1%,0%,14%
COc1ccc(/C(C)=N/NC(=O)c2nnn(-c3nonc3N)c2CN(C)c2ccccc2)cc1,-13%,-2%,0%,16µM*
CN(C)S(=O)(=O)c1cccc(NC(=O)CCNC(=O)Nc2ccccc2)c1,9%,-2%,0%,-25%
Cn1c(=O)c2c(nc(N/N=C/c3cccs3)n2C)n(C)c1=O,1%,-2%,5%,-8%
O=C(Nc1ccccc1)NN(C(=O)CCl)c1ccccc1,u,1%,u,21µM*
CCOC(=O)c1c(C)[nH]c(C(=O)OCC(=O)Nc2ccc(Cl)cn2)c1C,9%,4%,-1%,-7%
COCCN1Cc2c(sc(C)c2C)N(C(=O)c2ccccc2)C1,1%,3%,u,u
SMILES,A549 tox,Pin1 inh,Nrf2 ARE act,Nrf2 inh
CCOc1ccc(S(=O)(=O)c2cn(Cc3ccc(C)cc3)c3ccc(OC)cc3c2=O)cc1,2%,19%,2%,12%
CC(=O)NC(CC(=O)OCC(=O)N1CCN(S(=O)(=O)c2ccc(Cl)cc2)CC1)c1ccccc1 (stereo not drawn),0%,3%,0%,-15%
CSC1(SC2=NCCN2)SC2(NCCN2)S1,7.3µM*,-8%,24%,8.2µM*
CC(C)(C)S(=O)(=O)/C(C#N)=N/Nc1ccc(Cl)cc1,u,1%,7%,10µM*
COC(=O)COc1ccc(-c2nccc(-c3ccc(Br)cc3)n2)cc1,1%,-7%,0%,3%
CCc1cccc(C)c1NC(=O)CSc1nnc(CCCOc2ccc(Cl)cc2Cl)n1C,-14%,11%,4%,16µM*
CCN(C(=O)CSc1nc2ccccc2n1CC(=O)Nc1cccc(C#N)c1)c1ccccc1,0%,16%,0%,x
CCOc1ncccc1C(=O)NNC(=O)c1ccc(NS(=O)(=O)c2cccs2)cc1,0%,-3%,2.5µM*,2%
COc1ccc(C2Nc3ccccc3C(=O)N2Cc2cccc3ccccc23)cc1COc1ccc(NC(C)=O)cc1 (stereo not drawn),-1%,32%,x,u
Cc1ccc(S(=O)(=O)N2CCN(CCc3ccccc3)CC2)c(C)c1,-2%,-12%,2%,18µM*
Cc1csc(CNc2ncnc3ccc(-c4ccc5c(c4)OCCO5)cc23)c1,3%,11%,2%,-7%
COc1ccc(C(=O)Nc2ccc(-c3cc4ccccc4oc3=O)c(C)c2)cc1OC,-9%,0%,0%,13µM*
O=C(O)CCn1cc(/C=C2/NC(=S)N(c3ccccc3)C2=O)c(-c2ccccc2)n1,-18%,-1%,-1%,-3%
c1ccc(CNc2ncnc3c2oc2ccccc23)nc1,12%,-2%,5%,u
CCC(C)N(C(=O)CSc1ncnc2sccc12)C1CCS(=O)(=O)C1 (stereo not drawn),-2%,u,0%,-23%
Cc1nn(Cc2ccc(Cl)cc2Cl)c(C)c1NC(=O)c1ccc(COc2cc(Cl)ccc2Cl)o1,-23%,10%,0%,12µM*
Cc1ccc(NS(=O)(=O)c2ccc3c(c2)CCN(C(=O)C(F)(F)F)C3)cc1C,2%,1%,x,u
Cc1sc2ncn(CC(=O)N3CCN(c4ccc(Cl)cc4)CC3)c(=O)c2c1S(=O)(=O)N1CCN(c2ncccn2)CC1,0%,12%,0%,5%[9.27 µM]
COc1cc(CNCCc2ccc(S(N)(=O)=O)cc2)ccc1OCc1ccc(Cl)cc1,u,3%,8%,23µM*
CC(C)(C)C(=O)Nc1ccc(Sc2ccc([N+](=O)[O-])cc2)cc1,1%,8%,5%,16µM*
CC(C)CNS(=O)(=O)c1ccc(CCC(=O)N2CCN(c3ccccc3)CC2)cc1,u,8%,2%,10µM*
O=C(CSc1ccc2nc(-c3ccccc3)cn2n1)Nc1ccccc1,8%,-2%,-1%,x
Cc1csc2nc(NC(=O)c3ccccc3)sc(=O)c12,-1%,186%,3.2µM*,u
O=C(N/N=C/c1c(Cl)nc2ccccn2c1=O)c1cccnc1,4%,21%,14µM*,u
Cc1cc(C)cc(CSCC(=O)N/N=C/c2ccc(OCC(=O)NCc3ccco3)cc2)c1,-15%,25%,4%,15µM*
